PubChem BioAssay AID1531 (NMMLSC, 2009)
Screen size: about 290,000 compounds; about 3,300 (1.1%) were called active. Cut-off read from the data, not from the text of the source: active = binding response below about 67% or above about 130%; inconclusive = no clear call, values can overlap the other calls; inactive = in between. Shown is part of a subset that was picked to be rich in actives.

These compounds were tested against Mitogen-activated protein kinase kinase kinase 2 (Homo sapiens) (UniProt Q9Y2U5) (assay: wildtype MEKK2 PB1-MEK5 interaction, increase or decrease – biochemical, multiplex bead flow cytometry, Alexa488-MEK5, primary screen (AID 1531)). Details: Alexa488-MEK5 binding to MEKK2 WT, at 10 µM, actives lie on both sides.

Binding response (% of control), inactive:
O=C(Nc1ccccc1-c1ccccc1)c1ccccc1[N+](=O)[O-] 106%
COc1ccc(N2CCN(C3CCCCC3NS(=O)(=O)c3ccccc3)CC2)cc1 (centres undefined) 105%
Cc1cccc(OCC(=O)NCC(=O)N/N=C/c2ccc(N(C)C)cc2)c1 106%
COCOc1cc(O)c(C(=O)/C=C/c2ccc(OCOC)c(OCOC)c2)c(OCOC)c1 111%
COc1ccccc1NC(=O)CN(c1ccccc1OC)S(=O)(=O)c1ccccc1 99%
CCCOc1ccc(Cl)cc1Nc1nc(NCCO)nc(N2CCCC2)n1 112%
CC(C)C(C)NC(=O)COc1ncnc2ccccc12 (centres undefined) 105%
COc1ccc(N2CCN(C(=O)C3CCN(C(=O)c4ccccc4Cl)CC3)CC2)cc1 97%
O=C(O)c1ccccc1-c1ccccc1C(=O)NCCc1ccccc1 100%
CCc1ccc(N(CC(=O)Nc2sc3c(c2C(=O)OC)CCCC3)S(C)(=O)=O)cc1 93%
O=C(Cn1cnc2ccccc21)Nc1ccccc1-c1ccccc1 115%
COc1ccc(CNC(=O)C(C)NCc2ccccc2Cl)cc1 (centres undefined) 103%
COC(C[C@@H](O)C[C@H](O)[C@H](C)OCc1ccccc1)OC 92%
CCC1=NN2C(=N)/C(=C/c3cc(C)n(-c4ccccc4)c3C)C(=O)N=C2S1 98%
S=C(NCCCc1ccccc1)Nc1ccc(Br)cc1 100%
Cc1cc(C)cc(C(=O)NC(CC(N)=O)c2ccc(N3CCC(N4CCCCC4)CC3)c([N+](=O)[O-])c2)c1 (centres undefined) 105%
CN1CCN(/N=C/c2ccc(-c3ccc([N+](=O)[O-])cc3)o2)CC1 103%
CCN1CCN(CCCCOc2ccccc2F)CC1 98%
COc1ccccc1C(=O)Nc1ccnn1C1CCN(Cc2cnn(C)c2)CC1 88%
Cc1ccc(C(C)C)cc1OCC(=O)Nc1ccccc1N1CCCC1 100%
COc1cc(NC(=O)NCC2CCN(Cc3ccc(C)cc3)CC2)cc(OC)c1OC 113%
Cc1cc(-c2ccc(C)c(S(=O)(=O)NCCCN(Cc3ccccc3)C(C)C)c2)on1 108%
COc1ccccc1N1N=C(c2cccs2)CC1c1ccccc1 (centres undefined) 93%
Cc1cc(Br)ccc1NC(=S)NC1CCCC1 94%
Cc1cc(C)c(NC(=O)c2oc3ccccc3c2COc2ccccc2)c(C)c1 100%
CCOC(=O)C[C@H]1c2ccc(C(F)(F)F)cc2S(=O)(=O)N1c1ccccc1 98%
Cc1[nH]c(=O)c(C(=O)/C=C/c2ccccc2)c2c1CCCC2 101%
CN(C)CCCNC(=S)N1CCC(c2nc3ccccc3[nH]2)CC1 116%
Cc1ccc(CNC(=O)c2ccc3c(c2)S(=O)(=O)c2ccccc2C3=O)cc1 111%
COC(=O)c1c(C)cc(O)c(C)c1O 104%
CC1(c2nnc(-c3ccncc3)o2)CC(c2cccnc2)=NO1 (centres undefined) 105%
CC1CN(S(=O)(=O)c2cccc(C(F)(F)F)c2)CN1C(=O)N1CCOCC1 (centres undefined) 95%
CC(C)(C)C(=O)c1cnc(Nc2ccccc2)s1 100%
CCCNC(=O)c1ccc(Cl)c(Cl)c1 101%
COc1ccc(NC(=O)C/C(C)=N/NC(=O)c2cnccn2)cc1Cl 96%
Cc1ccc(-n2ncc(C(=O)NC3CC3)c2C2CCN(C(=O)OC(C)(C)C)CC2)c(C)c1 96%
Cc1ccccc1Cn1c(=O)[nH]c2ccccc21 48%
CC1(OC(=O)C2CCCC2)C(=O)C=C2C=C(c3ccc(C#N)cc3)OC=C2C1=O (centres undefined) 90%
COC(=O)c1c(-c2ccsc2)oc2ccc(-c3cc(OC)c(OC)c(OC)c3)cc12 96%
CCCC/S(C)=N/S(=O)(=O)c1ccc(C)cc1 (centres undefined) 102%
Cc1nc(-c2ccccc2)sc1C1(C)CC(c2cccnc2)=NO1 (centres undefined) 101%
Cc1ccc(C)c(OCc2cc(C(=O)N3CCN(c4cnccn4)CC3)no2)c1 93%
O=C(CN1CCN(c2ccccn2)CC1)Nc1ccc(Br)cc1 109%
Cc1onc(-c2ccccc2Cl)c1C(=O)NCCn1ccc2ccccc21 98%
COc1ccc(Oc2cn[nH]c2-c2ccc(OC)cc2O)cc1 98%
CC(=O)Nc1ccc(NC(=O)CS(=O)(=O)c2cn(CC(=O)N3CCCCC3)c3ccccc23)cc1 99%
OC(COc1ccc(F)cc1Cl)CN1CCc2ccccc2C1 (centres undefined) 105%
CCOC(=O)c1ccc(N2C(=O)CC(N3CCC(C(=O)OCC)CC3)C2=O)cc1 (centres undefined) 105%
Cc1cccc(NC(=O)c2cccc(C(F)(F)F)c2)c1 91%
S=C(NCc1ccc(Cl)cc1)NC1CCCCC1 106%
COc1ccc(CCNC(=O)C2CCCN(S(=O)(=O)c3ccc(OC)cc3)C2)cc1 (centres undefined) 94%
Cc1cc(C)c(OCC(=O)N(Cc2cccs2)C2CCS(=O)(=O)C2)c(C)c1 (centres undefined) 101%
CCOC(=O)C(Cc1ccc(N)cc1)N1C(=O)c2ccccc2C1=O (centres undefined) 106%
Cc1ccc(OCC(=O)OC(C)CN(C)Cc2ccccc2)cc1 (centres undefined) 94%
Nc1cc(N)nc(SCc2cccc(F)c2)n1 104%
COCCCN1C(=O)c2ccc(C(=O)OCC(=O)NCc3ccccc3OC)cc2C1=O 101%
Cc1ccc(SCC(=O)NNC(=O)c2ccc(S(C)(=O)=O)cc2)cc1 102%
COc1cc(C2C3=C(CCCC3=O)OC3=C2C(=O)CCC3)ccc1OCC(=O)Nc1ccccc1 96%
OCC1(CCc2ccccc2)CCN(Cc2ccc3nsnc3c2)CC1 89%
CN(C)Cc1c(O)ccc2c(=O)c(-c3ccccc3Cl)coc12 112%
N#CCc1c(C#N)c(N)nc(N2CCCC2)c1C#N 107%
CCOC(=O)c1cc2c(ccn2C)n1CC(=O)N1CCC(C)CC1 110%
Cc1cccc(CCNC(=O)Cn2ncc3c([nH]c4ccc(C)cc43)c2=O)c1 96%
Cc1c(C(=O)NC2CCCCC2)oc2ccccc12 108%
COc1ccc(CNC(=O)C2CCN(S(=O)(=O)c3ccc(SC)cc3)CC2)cc1 105%
Cc1ccc(-c2nn(-c3ccccc3)cc2CN(Cc2ccccc2)C(=O)CCC(=O)O)o1 97%
CCc1cccc(C)c1NS(=O)(=O)c1cc(Br)cnc1N 92%
COC(=O)CCCC1=CC2=CC(=O)C(C)(OC(=O)c3cccs3)C(=O)C2=CN1CC1CC1 (centres undefined) 87%
O=C(Cc1cccs1)Nc1cccc(-c2nc3ccccc3[nH]2)c1 95%
COc1ccc(CCNC(=O)c2cc3sccc3n2C)cc1OC 104%
O=[N+]([O-])c1ccc(N=Cc2c(O)ccc3ccccc23)cc1 95%
O=C(NC1CCN(Cc2ccccc2)CC1)c1c(F)cccc1F 113%
O=C(O)c1cc(S(=O)(=O)N(Cc2ccccc2)c2cccc(C(F)(F)F)c2)ccc1Cl 108%
COc1ccccc1CNS(=O)(=O)c1c(C)[nH]c(C)c1C(=O)N1CCCCC1 101%
O=C(NCCc1ccc(Cl)cc1Cl)c1cc([N+](=O)[O-])c[nH]c1=O 96%
CCc1ccc(NC(=O)Nc2ccncc2)cc1 107%

Binding response (% of control), active:
CC(=O)Nc1ccc(N2CCOCC2)c(C(=O)Nc2cccc(C)c2)c1 -1% [inhibitor]
O=C1Nc2ccc(Br)cc2/C1=N/N=C/C1=C(N2CCOCC2)C(=C\c2ccccc2)/CC1 40% [inhibitor]
COc1cc(/C=C2\SC(=S)N(Nc3ncc(C(F)(F)F)cc3Cl)C2=O)cc(OC)c1OC 61% [inhibitor]
CN1CCC(CN)(N2CCN(c3ccccc3)CC2)CC1 146%
CCCCCCCCCCOC(=O)Cn1c(COc2cccc(OC)c2)[n+](C)c2ccccc21 278%
CN(C)CCCNC(=O)/C=C/c1ccc(OCc2c(F)cccc2Cl)cc1 170%
C#CCOCCOCCOCCNc1nc(N2CCN(C(=O)[C@H](CCCCN)n3cc([C@@H](N)C(C)CC)nn3)CC2)nc(N2CCN(C(=O)[C@H](Cc3ccc(O)cc3)n3cc([C@@H](N)C(C)CC)nn3)CC2)n1 (some centres undefined) 211%
CN(C)CCCN(C(=O)COc1ccccc1)c1nc2c(Cl)cccc2s1 338%
CCCCCCCCCCOC(=O)Cn1c(COc2ccc(C)cc2)[n+](C)c2ccccc21 319%
Cc1ccc(NC(=S)N(CCCN2CCCC2)Cc2cccn2Cc2ccc(Cl)cc2)cc1 181%
NC(N)=N/N=C/c1ccc(OCc2ccc(Cl)cc2Cl)cc1 213%
O=C(NC1CCN(Cc2ccccc2)CC1)c1cc(Br)c(Br)[nH]1 140%
Cc1ccc2sc(N(CCN(C)C)C(=O)/C=C/c3cccs3)nc2c1C 151%
CCCCOC(=O)c1ccc(N2C(=O)CC(N3CCN(C/C=C/c4ccccc4)CC3)C2=O)cc1 (centres undefined) 176%
Clc1ccccc1-c1cc(COc2ccc3ccccc3c2)no1 -1%
COc1ccc(C2CC(c3cccs3)=NN2c2nc(C)c(C(C)=O)s2)cc1OC (centres undefined) 63% [inhibitor]
Cc1cc(C)c2nc(N(CCN(C)C)C(=O)/C=C/c3cccs3)sc2c1 165%
CCc1ccc(-c2nn(-c3ccccc3)cc2CSC(=N)N)cc1 140%
